For six compounds, outcome and AC50 results are on record in PubChem BioAssay (EPA / NIEHS).

Broadly, the AC50 is the concentration at which the activity in the assay is half-maximal.

Active and inactive are the calls of the source. How the source made its calls: active means hit-call score of the fitted dose curve at least 0.9, where 1 is the maximum; inactive means score below 0.9.

Read-out in test [1]: TIMP metallopeptidase inhibitor 1 (TIMP1), TIMP1 (gene 7076)
Kind of test: BSK_hDFCGF_TIMP1: BioMAP Diversity Plus: hDFCGF Assay for TIMP metallopeptidase inhibitor 1 (TIMP1) Biomarker Activity (AID 2283062). The settings on record: primary human foreskin fibroblasts; actives raise or lower the signal. The method in brief: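 Human skin fibroblasts (primary), hDFCGF system; compound exposure 24 h; TIMP-1 by ELISA; bidirectional fit vs DMSO negative control; overt cytotoxicity by SRB in parallel wells.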

Read-out in test [2]: Vascular cell adhesion molecule 1 (VCAM1), VCAM1 (gene 7412)
As to the kind of experiment: BSK_hDFCGF_VCAM1: BioMAP Diversity Plus: hDFCGF Assay for Vascular cell adhesion molecule 1 (VCAM1) Biomarker Activity (AID 2283065).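 On AC50: VCAM-1 protein level quantified by ELISA after 24 h chemical exposure.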 Conditions: primary human foreskin fibroblasts; actives raise or lower the signal. The method in brief:
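Human foreskin fibroblast primary cells, chemical exposure 24 h; VCAM-1 by ELISA; bidirectional fit, DMSO = negative control/baseline.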

Read-out in test [3]: Plasminogen activator inhibitor-1 (PAI1), SERPINE1 (gene 5054)
As to the kind of experiment: BSK_hDFCGF_PAI1: BioMAP Diversity Plus: hDFCGF Assay for Plasminogen activator inhibitor-1 (PAI1) Biomarker Activity (AID 2283066). Conditions: primary human foreskin fibroblasts; actives raise or lower the signal. The method in brief:
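Human skin fibroblast cultures receive chemical for 24 h before PAI-1 is measured by ELISA; signal changes are fitted bidirectionally against DMSO-treated wells.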

Read-out in test [4]: Intercellular Adhesion Molecule 1 (ICAM1), ICAM1 (gene 3383)
Kind of test: BSK_KF3CT_ICAM1: BioMAP Diversity Plus: KF3CT Assay for Intercellular Adhesion Molecule 1 (ICAM1) Biomarker Activity (AID 2283067). Conditions: primary human keratinocytes with fibroblasts; actives raise or lower the signal. A digest of the protocol:
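ICAM-1 levels are measured by ELISA 24 h after dosing a primary human co-culture of keratinocytes and foreskin fibroblasts. Activity in either direction is fitted relative to DMSO vehicle.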

Read-out in test [5]: Interferon-gamma inducible Protein 10 (IP10), CXCL10 (gene 3627)
Kind of test: BSK_KF3CT_IP10: BioMAP Diversity Plus: KF3CT Assay for Interferon-gamma inducible Protein 10 (IP10) Biomarker Activity (AID 2283068). Conditions: primary human keratinocytes with fibroblasts; actives raise or lower the signal. A digest of the protocol:
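Signal is secreted/surface IP-10 by ELISA in a human primary skin co-culture of keratinocytes and foreskin fibroblasts, taken 24 h post-dosing; DMSO served as negative control.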

The nature of test [6]: BSK_KF3CT_SRB: Viability Assessment in the BioMAP Diversity Plus: KF3CT Assay (AID 2283069).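 Further: read 24 h after compound addition; fitted for both signal gain and loss against DMSO baseline.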 Conditions: primary human keratinocytes with fibroblasts. A digest of the protocol: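 Overt cytotoxicity is assessed as total protein by sulforhodamine B staining in parallel human skin co-cultures at 24 h after dosing. DMSO serves as negative control and baseline.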
Read-out in test [7]: Interleukin-1 alpha (IL1a), IL1A (gene 3552)
Kind of test: BSK_KF3CT_IL1a: BioMAP Diversity Plus: KF3CT Assay for Interleukin-1 alpha (IL1a) Biomarker Activity (AID 2283070). The settings on record: primary human keratinocytes with fibroblasts; actives raise or lower the signal. The method in brief:
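Readout is IL-1a level by ELISA, compared bidirectionally with DMSO as baseline. Cells: human keratinocytes co-cultured with foreskin fibroblasts, harvested 24 h post-dose.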

Read-out in test [8]: TIMP metallopeptidase inhibitor 2 (TIMP2), TIMP2 (gene 7077)
Kind of test: BSK_KF3CT_TIMP2: BioMAP Diversity Plus: KF3CT Assay for TIMP metallopeptidase inhibitor 2 (TIMP2) Biomarker Activity (AID 2283071). The settings on record: primary human keratinocytes with fibroblasts; actives raise or lower the signal. A digest of the protocol:
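Measurements come from ELISA detection of TIMP-2 at 24 hours in a dosed human keratinocyte and foreskin fibroblast co-culture. DMSO serves as negative control and baseline.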

Read-out in test [9]: Transforming growth factor beta 1 (TGFb1), TGFB1 (gene 7040)
Kind of test: BSK_KF3CT_TGFb1: BioMAP Diversity Plus: KF3CT Assay for Transforming growth factor beta 1 (TGFb1) Biomarker Activity (AID 2283072). Conditions: primary human keratinocytes with fibroblasts; actives raise or lower the signal. The method in brief: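 TGF-b1 ELISA on a 24 h dosed co-culture of human keratinocytes and foreskin fibroblasts; cytotoxicity tracked in parallel cultures by SRB staining.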

Read-out in test [10]: C-C motif chemokine 2 (Homo sapiens) (UniProt P13500)
As to the kind of experiment: BSK_KF3CT_MCP1: BioMAP Diversity Plus: KF3CT Assay for Monocyte Chemoattractant Protein 1 (MCP1/CCL2) Biomarker Activity (AID 2283073). The settings on record: primary human keratinocytes with fibroblasts; actives raise or lower the signal. The method in brief: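 ELISA readout of MCP-1 after 24 h chemical dosing of a human skin primary co-culture of keratinocytes and foreskin fibroblasts. Activity was fitted in both directions against DMSO.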

Read-out in test [11]: Matrix Metallopeptidase 9 (MMP9), MMP9 (gene 4318)
As to the kind of experiment: BSK_KF3CT_MMP9: BioMAP Diversity Plus: KF3CT Assay for Matrix Metallopeptidase 9 (MMP9) Biomarker Activity (AID 2283074).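 On AC50: MMP9 protein level quantified by ELISA in the co-culture.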 Conditions: primary human keratinocytes with fibroblasts; actives raise or lower the signal. The method in brief: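 Values come from bidirectional fitting relative to DMSO of MMP-9 levels, which were measured by ELISA. Measurements were taken 24 h after chemical dosing of a keratinocyte and foreskin fibroblast co-culture.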

Read-out in test [12]: urokinase plasminogen activator (uPA), PLAU (gene 5328)
As to the kind of experiment: BSK_KF3CT_uPA: BioMAP Diversity Plus: KF3CT Assay for urokinase plasminogen activator (uPA) Biomarker Activity (AID 2283075). Conditions: primary human keratinocytes with fibroblasts; actives raise or lower the signal. The method in brief:
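Values derive from bidirectional fitting against DMSO controls. Keratinocyte/foreskin fibroblast co-cultures received chemical; 24 h later uPA was detected by ELISA, with SRB total-protein staining in parallel wells for overt cytotoxicity.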

Read-out in another test: CD40, CD40 (gene 958)
Kind of test: BSK_LPS_CD40: BioMAP Diversity Plus: LPS Assay for CD40 Biomarker Activity (AID 2283076). Conditions: primary human HUVEC with PBMC; actives raise or lower the signal. A digest of the protocol: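 Cells were dosed, incubated 24 h, then assayed for CD40 by ELISA. Gain or loss of signal was analysed relative to DMSO controls. The culture paired human umbilical vein endothelium with peripheral blood mononuclear cells.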

Read-out in test [13]: E-selectin (Homo sapiens) (UniProt P16581)
Kind of test: BSK_LPS_Eselectin: BioMAP Diversity Plus: LPS Assay for Eselectin Biomarker Activity (AID 2283077). Conditions: primary human HUVEC with PBMC; actives raise or lower the signal. A digest of the protocol:
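Primary human vascular co-culture (endothelium plus PBMC) was dosed with chemical, then E-selectin quantified by ELISA at 24 h. Endpoint values derive from bidirectional curve fitting relative to DMSO.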

Read-out in test [14]: Interleukin-8 (IL8), CXCL8 (gene 3576)
As to the kind of experiment: BSK_LPS_IL8: BioMAP Diversity Plus: LPS Assay for Interleukin-8 (IL8) Biomarker Activity (AID 2283078). Conditions: primary human HUVEC with PBMC; actives raise or lower the signal. A digest of the protocol: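 Readout is IL-8 by ELISA, taken 24 h after compounds were added to LPS-stimulated endothelial/PBMC co-cultures. Both increases and decreases relative to DMSO control were scored through bidirectional fitting.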

Test [15] in a line: BSK_LPS_SRB: Viability Assessment in the BioMAP Diversity Plus: LPS Assay (AID 2283079).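 Further: total protein by sulforhodamine B absorbance as a cytotoxicity measure; measured one day after compound addition; fitted in both directions against DMSO so loss or gain of signal counts.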 The settings on record: primary human HUVEC with PBMC. The method in brief: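 Readout is SRB absorbance at 560 nm (0.1% stain, TCA-fixed parallel cultures) as a total-protein cytotoxicity measure. Cells: primary human umbilical vein endothelium plus peripheral blood mononuclear cells, 24 h after chemical exposure; DMSO served as baseline.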

Read-out in test [16]: Interleukin-1 alpha (IL1a), IL1A (gene 3552)
Kind of test: BSK_LPS_IL1a: BioMAP Diversity Plus: LPS Assay for Interleukin-1 alpha (IL1a) Biomarker Activity (AID 2283080). The settings on record: primary human HUVEC with PBMC; actives raise or lower the signal. A digest of the protocol:
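ELISA read-out of IL-1 alpha from a human primary vascular co-culture (endothelium plus PBMC) under LPS, sampled 24 hours post-dosing. Activity was fitted in both directions relative to DMSO controls.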

Read-out in test [17]: Monocyte Chemoattractant Protein-1 (MCP1), CCL2 (gene 6347)
As to the kind of experiment: BSK_LPS_MCP1: BioMAP Diversity Plus: LPS Assay for Monocyte Chemoattractant Protein-1 (MCP1) Biomarker Activity (AID 2283081).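 On AC50: secreted MCP-1 protein quantified by ELISA in culture supernatant.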 The settings on record: primary human HUVEC with PBMC; actives raise or lower the signal. The method in brief:
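Human endothelial–PBMC co-cultures were dosed with chemical, then LPS-driven MCP-1 levels were quantified by ELISA at 24 h. Activity in either direction was fitted versus DMSO negative control.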

Read-out in test [18]: Matrix Metallopeptidase 1 (MMP1), MMP1 (gene 4312)
As to the kind of experiment: BSK_hDFCGF_MMP1: BioMAP Diversity Plus: hDFCGF Assay for Matrix Metallopeptidase 1 (MMP1) Biomarker Activity (AID 2283064). The settings on record: primary human foreskin fibroblasts; actives raise or lower the signal. The method in brief: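 Human foreskin fibroblasts exposed to chemical for 24 h; MMP1 detected by ELISA, with DMSO as baseline for bidirectional fitting.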

Read-out in test [19]: Monokine induced gamma interferon (MIG), CXCL9 (gene 4283)
Kind of test: BSK_hDFCGF_MIG: BioMAP Diversity Plus: hDFCGF Assay for Monokine induced gamma interferon (MIG) Biomarker Activity (AID 2283063). The settings on record: primary human foreskin fibroblasts; actives raise or lower the signal. A digest of the protocol:
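Chemicals were added to primary human foreskin fibroblast cultures, which were sampled 24 h later. MIG levels were then quantified by ELISA and responses fitted in both directions relative to DMSO.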

Sequence of E-selectin (Homo sapiens) (P16581 whole entry, looked up): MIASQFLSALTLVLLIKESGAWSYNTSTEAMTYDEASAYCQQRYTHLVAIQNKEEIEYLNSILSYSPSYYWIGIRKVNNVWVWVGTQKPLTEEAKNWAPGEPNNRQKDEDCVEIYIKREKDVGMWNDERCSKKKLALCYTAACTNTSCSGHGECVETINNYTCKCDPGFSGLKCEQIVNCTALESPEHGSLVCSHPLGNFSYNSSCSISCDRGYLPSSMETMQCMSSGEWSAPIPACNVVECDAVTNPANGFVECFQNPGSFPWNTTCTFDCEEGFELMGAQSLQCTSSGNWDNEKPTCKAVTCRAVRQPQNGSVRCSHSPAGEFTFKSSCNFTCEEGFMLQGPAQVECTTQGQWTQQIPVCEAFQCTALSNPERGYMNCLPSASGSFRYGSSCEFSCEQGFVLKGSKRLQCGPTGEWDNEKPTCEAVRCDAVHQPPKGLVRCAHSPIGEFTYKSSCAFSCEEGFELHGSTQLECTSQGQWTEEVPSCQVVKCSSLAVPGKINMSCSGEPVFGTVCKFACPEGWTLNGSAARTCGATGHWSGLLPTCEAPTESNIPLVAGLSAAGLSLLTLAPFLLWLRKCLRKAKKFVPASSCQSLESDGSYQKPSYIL

For the compound `C=CCc1ccc(OC)c(OC)c1`, the result in test [1], in [2], in [3], in [4], in [5] and in [6] was inactive. The outcome in [7], in [8], in [9], in test [10], in [11] and in test [12] was inactive. Moreover, the outcome is “inactive” in the test with CD40, CD40 (gene 958); “inactive” in test [13]; “inactive” in test [14]; “inactive” in [15]; “inactive” in test [16]; “inactive” in test [17].

Take `CN(C)C(=O)NC1(c2ccccc2)CCN(CCC[C@]2(c3ccc(Cl)c(Cl)c3)CCCN(C(=O)c3ccccc3)C2)CC1`: the outcome in test [1], in test [18], in test [2], in [3], in test [4] and in test [5] was inactive. Moreover, the outcome is “inactive” in test [7]; “inactive” in [9]; “inactive” in test [10]; “inactive” in test [11]; “inactive” in test [12]; “inactive” with CD40, CD40 (gene 958). In addition, the outcome in [13], in test [16] and in test [17] was inactive. Moreover, the concentration at half-maximal activity (AC50) in test [14] is 8.1 µM (active).

On to `Cc1c(C)c2c(c(C)c1O)CCC(C)(COc1ccc(CC3SC(=O)NC3=O)cc1)O2` (stereo not drawn), for which the AC50 was 24.8 µM (active) in test [18]; 11.8 µM (active) in test [2]; 8.87 µM (active) in test [3]; 14.1 µM (active) in [4]; 11.3 µM (active) in test [5]; 29.5 µM (active) in test [7]. The AC50 in [8] was 20 µM (active); in test [9], 20.9 µM (active); in [11], 12.7 µM (active); in test [12], 12 µM (active); in the test with CD40, CD40 (gene 958) it was 28.7 µM (active); in [13], 30.3 µM (active). Besides, the half-maximal activity concentration (AC50) is 32.7 µM (active) in [16] and 30.8 µM (active) in test [17].

`CN(C)CCCN1c2ccccc2Sc2ccc(Cl)cc21`: the concentration at half-maximal activity (AC50) is 31.1 µM (active) in test [19]; 31.5 µM (active) in test [18]; 24.7 µM (active) in test [2]; 31.9 µM (active) in test [3]; 35.4 µM (active) in test [4]; 30.8 µM (active) in [5]. Also, the concentration at half-maximal activity (AC50) is 31.6 µM (active) in test [6]; 31 µM (active) in test [7]; 33.2 µM (active) in [9]; 31.6 µM (active) in [11]; 30.3 µM (active) in test [12]; 25.3 µM (active) with CD40, CD40 (gene 958). In addition, the AC50 was 23.9 µM (active) in test [14], 24.9 µM (active) in test [15] and 26 µM (active) in [17]. Besides, the result in test [8] and in test [13] was inactive.

Take `OCC(CO)n1cnc(-c2ccc(F)cc2)c1-c1ccnc(Oc2ccccc2)n1`: the result in test [1], in [3], in test [4], in [5], in [7] and in [8] was inactive. For the same compound, the outcome is “inactive” in test [9]; “inactive” in [10]; “inactive” in test [11]; “inactive” in test [12]; “inactive” with CD40, CD40 (gene 958); “inactive” in test [15]. Besides, the half-maximal activity concentration (AC50) in [2] was 1.8 µM (active); in test [13] it was 1.09 µM (active); in [16], 0.148 µM (active); in [17], 0.51 µM (active).

Regarding `O=C(NS(=O)(=O)/C=C/c1cccs1)c1ccc(F)cc1Br`, the result in test [1], in test [18], in test [2], in test [3], in test [4] and in test [5] was inactive. Besides, the outcome in [9], in test [10], in [11], in test [12], in test [13] and in [14] was inactive. Moreover, the outcome in test [15], in [16] and in test [17] was inactive. For the same compound, the AC50 is 2.09 µM (active) in test [7] and 0.451 µM (active) with CD40, CD40 (gene 958).
